PubChem BioAssay (EPA / NIEHS)
Results filed as inconclusive are left out. The source made the active and inactive calls. Rule for the calls: active = hit-call score of the fitted dose curve at least 0.9, where 1 is the maximum; inconclusive = response in the unintended direction; inactive = score below 0.9.

What follows are compounds tested against Nuclear receptor subfamily 1 group I member 2 (Homo sapiens) (UniProt O75469) (assay: ATG_PXR_TRANS: Attagene TRANS-FACTORIAL HepG2 Assay for human Pregnane X Receptor (PXR) (AID 2283008)).
Nuclear receptor subfamily 1 group I member 2 (Homo sapiens), sequence (O75469 whole entry, looked up): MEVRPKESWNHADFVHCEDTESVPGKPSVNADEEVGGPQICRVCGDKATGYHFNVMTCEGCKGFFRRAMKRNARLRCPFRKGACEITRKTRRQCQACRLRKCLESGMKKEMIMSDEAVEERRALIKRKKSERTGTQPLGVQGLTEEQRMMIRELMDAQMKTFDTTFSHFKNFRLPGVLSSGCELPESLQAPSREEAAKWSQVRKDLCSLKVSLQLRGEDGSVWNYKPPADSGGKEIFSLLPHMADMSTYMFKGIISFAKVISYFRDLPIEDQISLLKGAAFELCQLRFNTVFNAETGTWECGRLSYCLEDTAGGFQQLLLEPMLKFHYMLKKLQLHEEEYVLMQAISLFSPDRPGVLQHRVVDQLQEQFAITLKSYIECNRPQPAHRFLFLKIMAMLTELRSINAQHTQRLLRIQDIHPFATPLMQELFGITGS
Protocol: ATG_TRANS is a cell-based, multiplexed-readout assay that uses HepG2, a human liver cell line, with measurements taken at 24 hours after chemical dosing in a 24-well plate.ATG_PXR_TRANS is one of 30 assay component(s) measured or calculated from the ATG_TRANS assay. It is designed to make measurements of mRNA induction, a form of inducible reporter, as detected with fluorescence intensity signals by Reverse transcription polymerase chain reaction (RT-PCR) and Capillary electrophoresis technology.Data from the assay component ATG_PXR_TRANS was analyzed into 1 assay endpoint. This assay endpoint, ATG_PXR_TRANS, was analyzed in the positive analysis fitting direction relative to DMSO as the negative control and baseline of activity. Using a type of inducible reporter, measures of mRNA for gain-of-signal activity can be used to understand the reporter gene at the transcription factor-level as they relate to the gene NR1I2. Furthermore, this assay endpoint can be referred to as a primary readout, because this assay has produced multiple assay endpoints where this one serves a reporter gene function. To generalize the intended target to other relatable targets, this assay endpoint is annotated to the nuclear receptor intended target family, where the subfamily is non-steroidal.
Human liver HepG2 cells are transiently transfected with multiple reporter transcription units (MRTUs) in 6-well plates using FuGene 6 reagent (Roche; 3 ml FuGene/1 mg DNA). The MRTU constructs are regulated by a cis-regulating element (promoter). […] A major difference between the CIS and TRANS system is that in CIS activities of endogenous TFs are measured, whereas the TRANS assay evaluates changes in activities of exogenous, chimeric NR-Gal4 proteins. […] At the end of 24 hour incubation, total RNA was isolated using TriZol reagent (Invitrogen). The isolated RNA is then reverse-transcribed using oligo(dT) primer and Mo-MLV reverse transcriptase (Invitrogen) with DNAse I (Ambion) treatment for 30 min. The one-tenth of the produced cDNA was amplified by PCR using Taq DNA polymerase (Invitrogen) and two reporter sequence-specific primers. The PCR products were fluorescently labeled by primer extension with 6-arboxyfluorescein (6-FAM) 5'-labeled reporter sequence-specific primer (2 min at 95 C, 20 s at 68 C and 10 min at 72 C) and these products were digested with 5U of HpaI (New England Biolabs) for 2h at 37 C. The fragments were purified using Qiaquick PCR columns (Qiagen), analyzed on an ABI 3130xL genetic analyzer (Applied Biosystems) with peak positions identified by using a set of X-rhodamine (ROX)-labeled MapMarker1000 molecular weight standards (BioVentures). The raw capillary electrophoresis data was processed using Attagraph software (Attagene).

Row | SMILES | outcome | AC50
1 | CCCCCCCCCCCCCOP(=O)(O)O | inactive | 
2 | CCOC(=O)Cc1cccc2ccccc12 | inactive | 
3 | [Cl][In]([Cl])[Cl] | inactive | 
4 | NCCCN1CCN(CCCN)CC1 | inactive | 
5 | C=CC(=O)OCCOC1C2CCC1C1CC=CC12 (stereo not given) | inactive | 
6 | C=C(C)[C@@H]1CCC2=CCC[C@@H](C)[C@]2(C)C1 |  | 2.72 µM (active)
7 | C1=Cc2ccccc2C1 |  | 6.06 µM (active)
8 | CCCCCCCC/C=C\CCCCCCCC(=O)OCCO | inactive | 
9 | Cc1ccc(C(C)(C)C)cc1 | inactive | 
10 | c1ccc(CCCc2ccncc2)cc1 | inactive | 
11 | CC(=O)C=CC1C(C)=CCC(C)C1(C)C (stereo not given) |  | 1.42 µM (active)
12 | Nc1nc2ccccc2[nH]1 | inactive | 
13 | COc1ccc(-c2coc3cc(O)ccc3c2=O)cc1 | inactive | 
14 | C[C@]12C=CC(=O)C=C1CC[C@@H]1[C@@H]2[C@@H](O)C[C@@]2(C)[C@H]1CC[C@]2(O)C(=O)CO |  | 25.9 µM (active)
15 | O=c1[nH]nc(-c2ccc([N+](=O)[O-])o2)o1 | inactive | 
16 | C=C[Si](OC(C)=O)(OC(C)=O)OC(C)=O |  | 4.82 µM (active)
17 | CC(=O)OCCC1CCCCC1 | inactive | 
18 | NC(=O)N=NC(N)=O | inactive | 
19 | CC1=CC[C@H]2C[C@@H]1C2(C)C | inactive | 
20 | O=C1CCCC(=O)O1 | inactive | 

Row | SMILES | outcome | AC50
21 | CCCCCCCCO[C@@H]1O[C@H](CO)[C@@H](O)[C@H](O)[C@H]1O | inactive | 
22 | Cc1ccc2c(c1)C(=O)c1ccccc1C2=O |  | 6.18 µM (active)
23 | Cc1cccc(N(C)C(=S)Oc2ccc3ccccc3c2)c1 |  | 0.337 µM (active)
24 | Cc1cc(C)c(C)c(C)c1 | inactive | 
25 | COCCCOCCCOC | inactive | 
26 | CC=CCO | inactive | 
27 | CCCCCCCCCCOS(=O)(=O)O | inactive | 
28 | CC(C)COC(=O)C=Cc1ccccc1 |  | 29.4 µM (active)
29 | NC(=O)NNC(N)=O | inactive | 
30 | CN(C)CCCN(C)C | inactive | 
31 | OC1CCCCCCCCCCC1 |  | 8.87 µM (active)
32 | COc1ccc2nc(N)sc2c1 | inactive | 
33 | O=c1cc(-c2ccccc2)oc2ccccc12 |  | 6.29 µM (active)
34 | Clc1nc2ccccc2s1 | inactive | 
35 | O=C(O)c1cc(Cl)cc([N+](=O)[O-])c1Cl | inactive | 
36 | CC(C)c1ccc2c(c1)CC[C@H]1[C@](C)(CN)CCC[C@]21C | inactive | 
37 | CCOC(=O)CC(C(C)=O)C(C)=O | inactive | 
38 | O=c1c2ccccc2oc2ccccc12 |  | 27.3 µM (active)
39 | CCN(CC)c1ccc(C(=O)c2ccccc2C(=O)O)c(O)c1 |  | 0.611 µM (active)
40 | C=CC(C)(C)C | inactive | 
